Composite z-score and z-score data for 13 molecules are collected here from PubChem BioAssay.

Experiment [1] has as its system PRMT1 (protein arginine N-methyltransferase 1). Nature of the experiment: PRMT1 binders on small-molecule microarrays, primary screen, biochemical, small-molecule microarray, 635 nm fluorescence (AID 1088).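 Note: binding of Prmt1 protein to compounds spotted on small-molecule microarray slides.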 Particulars: small-molecule microarray binding, higher = more signal.
Experiment [2] can be described thus: yeast growth modulation, basal conditions, primary screen, YJM789 clinical isolate, OD600, 24 h (AID 1089).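 Note: growth of clinical yeast isolate S. cerevisiae YJM 789 seeded 1000 cells per well; test concentration not given here.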 Particulars: S. cerevisiae YJM789 growth, higher = more signal, called active from +8 up or from −8 down.
The nature of experiment [3]: fission yeast growth modulation, primary screen, strain 972, OD600, 24 h, no modulator (AID 1090).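 Note: basal condition with compound alone and no growth modifier present; test concentration not given here.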 Particulars: S. pombe 972 growth, higher = more signal, called active from +8 up or from −8 down.
A short description of experiment [4]: S. cerevisiae growth modulation with rapamycin, primary screen, strain BY4716, OD600, 96 h (AID 1091). Note: test concentration not given here. Particulars: higher = more signal, called active from +8 up or from −8 down.
The target of experiment [5] is Torsin-1A-interacting protein 2 (Homo sapiens) (UniProt Q8NFQ8). The experiment is described as follows: LULL1 binders on small-molecule microarray, primary screen, cell lysate, human LULL1 lysate, 635/667 nm fluorescence (AID 1092).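 Note: probe is lysate of COS7 cells overexpressing human LULL1; score merges per-feature 667 nm fluorescence with signal-to-noise.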 Particulars: hLULL1 lysate binding, 635 nm fluorescence, higher = more signal.
Experiment [6] can be described thus: E. coli growth modulation, two-sided OD650, primary screen, E. coli filamentation project, strain DRC41, 24 h (AID 1093).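 Note: MC1000 strain lacking acrAB efflux and sulA so SOS filamentation is blocked; test concentration not given here.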 To be noted: OD650, 24 h, higher = more signal, called active from +8 up or from −8 down.
Experiment [7] is described as follows: small-molecule microarray binders of probe aLefty2, primary screen, biochemical, biotinylated probe, 635/667 nm fluorescence (AID 1094).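 Note: score merges spot fluorescence near 667 nm with spot signal-to-noise ratio.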 Particulars: higher = more signal.
The test system of experiment [8] is Noggin (protein binding on small-molecule microarray). Nature of the experiment: Noggin binders on small-molecule microarray, primary screen, biochemical, 635/667 nm fluorescence (AID 1095).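 Note: score merges 667 nm feature fluorescence with signal to noise over triplicate slides.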 To be noted: 635 nm fluorescence, higher = more signal.
For experiment [9], the target named is Neurogenic locus notch homolog protein 3 (Homo sapiens) (UniProt Q9UM47). The experiment is described as follows: NOTCH3 binders on small-molecule microarray, primary screen, biochemical, 635/667 nm fluorescence (AID 1096). Particulars: NOTCH3 binding, 635 nm fluorescence, higher = more signal.
A short description of experiment [10]: small-molecule microarray binders of probe aEGFR, primary screen, biochemical, biotinylated probe, 635/667 nm fluorescence (AID 1097).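 Note: probe is a biotinylated anti-EGFR antibody binding compounds printed on slides; score combines fluorescence near 667 nm and signal to noise of each spot.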 To be noted: higher = more signal.

Activity calls are given as the source filed them.

Chain of Neurogenic locus notch homolog protein 3 (Homo sapiens) (Q9UM47 whole entry, looked up): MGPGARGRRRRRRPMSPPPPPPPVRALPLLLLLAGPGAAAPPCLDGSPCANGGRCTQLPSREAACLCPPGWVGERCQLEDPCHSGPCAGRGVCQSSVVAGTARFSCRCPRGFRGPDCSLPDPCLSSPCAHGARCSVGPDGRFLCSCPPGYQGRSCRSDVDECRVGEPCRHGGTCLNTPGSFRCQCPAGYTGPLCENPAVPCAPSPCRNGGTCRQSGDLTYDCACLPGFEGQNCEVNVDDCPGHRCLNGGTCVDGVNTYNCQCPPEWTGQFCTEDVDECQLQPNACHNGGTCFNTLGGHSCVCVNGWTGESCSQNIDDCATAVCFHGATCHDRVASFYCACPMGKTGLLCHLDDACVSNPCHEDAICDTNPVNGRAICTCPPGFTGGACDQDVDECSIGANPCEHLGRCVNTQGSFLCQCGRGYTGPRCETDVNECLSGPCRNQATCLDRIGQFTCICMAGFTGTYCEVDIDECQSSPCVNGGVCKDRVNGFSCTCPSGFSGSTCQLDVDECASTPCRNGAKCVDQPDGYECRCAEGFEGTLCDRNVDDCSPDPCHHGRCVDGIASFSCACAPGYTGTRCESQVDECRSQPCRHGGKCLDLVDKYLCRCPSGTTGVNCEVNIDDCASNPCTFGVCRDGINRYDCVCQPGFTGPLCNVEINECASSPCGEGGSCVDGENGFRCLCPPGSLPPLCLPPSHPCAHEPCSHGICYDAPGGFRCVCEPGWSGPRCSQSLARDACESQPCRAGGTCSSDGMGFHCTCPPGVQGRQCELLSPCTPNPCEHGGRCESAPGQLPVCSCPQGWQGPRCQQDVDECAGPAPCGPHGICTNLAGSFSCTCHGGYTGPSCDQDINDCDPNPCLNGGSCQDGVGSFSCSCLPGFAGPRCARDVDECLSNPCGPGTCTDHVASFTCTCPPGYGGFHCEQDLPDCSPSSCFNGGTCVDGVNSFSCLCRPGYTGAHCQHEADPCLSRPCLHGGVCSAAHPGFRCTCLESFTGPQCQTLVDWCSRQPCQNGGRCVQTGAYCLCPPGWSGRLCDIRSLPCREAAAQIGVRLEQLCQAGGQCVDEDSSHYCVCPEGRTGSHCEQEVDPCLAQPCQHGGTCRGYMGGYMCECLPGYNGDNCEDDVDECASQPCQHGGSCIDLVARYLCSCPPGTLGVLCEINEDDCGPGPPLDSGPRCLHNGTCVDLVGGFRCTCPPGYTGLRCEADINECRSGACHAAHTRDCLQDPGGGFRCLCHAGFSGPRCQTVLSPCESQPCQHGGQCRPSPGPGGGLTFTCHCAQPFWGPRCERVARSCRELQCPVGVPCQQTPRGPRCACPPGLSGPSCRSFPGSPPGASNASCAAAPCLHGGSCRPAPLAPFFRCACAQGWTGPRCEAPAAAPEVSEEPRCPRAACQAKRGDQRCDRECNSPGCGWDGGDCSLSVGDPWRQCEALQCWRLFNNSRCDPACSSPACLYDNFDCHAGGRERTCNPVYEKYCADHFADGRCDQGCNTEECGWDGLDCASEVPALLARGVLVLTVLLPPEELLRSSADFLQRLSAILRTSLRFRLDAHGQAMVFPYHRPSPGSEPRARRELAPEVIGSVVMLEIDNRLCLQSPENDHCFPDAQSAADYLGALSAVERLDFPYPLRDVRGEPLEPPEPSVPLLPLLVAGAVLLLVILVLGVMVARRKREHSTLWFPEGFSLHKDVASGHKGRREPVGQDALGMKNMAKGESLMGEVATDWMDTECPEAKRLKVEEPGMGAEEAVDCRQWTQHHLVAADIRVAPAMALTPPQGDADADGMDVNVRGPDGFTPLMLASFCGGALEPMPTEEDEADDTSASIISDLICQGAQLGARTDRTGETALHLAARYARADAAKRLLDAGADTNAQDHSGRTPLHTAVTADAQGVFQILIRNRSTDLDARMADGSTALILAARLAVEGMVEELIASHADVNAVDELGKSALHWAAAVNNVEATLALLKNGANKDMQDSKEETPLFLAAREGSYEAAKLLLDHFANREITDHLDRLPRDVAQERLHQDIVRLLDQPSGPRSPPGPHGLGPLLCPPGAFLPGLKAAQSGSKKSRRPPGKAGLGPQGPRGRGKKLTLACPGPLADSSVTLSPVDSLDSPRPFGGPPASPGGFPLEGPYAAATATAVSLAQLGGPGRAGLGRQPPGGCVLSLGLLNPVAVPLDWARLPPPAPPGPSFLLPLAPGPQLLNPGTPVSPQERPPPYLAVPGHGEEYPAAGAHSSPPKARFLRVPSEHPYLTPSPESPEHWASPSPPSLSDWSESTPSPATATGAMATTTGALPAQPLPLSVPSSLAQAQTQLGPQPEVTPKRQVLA
Chain of Torsin-1A-interacting protein 2 (Homo sapiens) (Q8NFQ8 whole entry, looked up): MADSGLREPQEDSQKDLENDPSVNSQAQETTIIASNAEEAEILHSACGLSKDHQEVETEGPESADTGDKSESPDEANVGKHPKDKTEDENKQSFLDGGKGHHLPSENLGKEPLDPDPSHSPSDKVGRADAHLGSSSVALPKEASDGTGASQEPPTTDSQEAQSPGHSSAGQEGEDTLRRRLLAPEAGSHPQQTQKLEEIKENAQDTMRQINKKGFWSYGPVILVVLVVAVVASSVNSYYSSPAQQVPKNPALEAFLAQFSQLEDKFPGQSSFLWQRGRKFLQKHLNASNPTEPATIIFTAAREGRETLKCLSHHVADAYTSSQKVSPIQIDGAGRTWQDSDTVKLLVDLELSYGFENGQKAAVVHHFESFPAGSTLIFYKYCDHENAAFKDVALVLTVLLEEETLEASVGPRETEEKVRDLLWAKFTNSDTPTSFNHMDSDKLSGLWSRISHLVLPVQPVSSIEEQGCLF

Consider `COCCOC(=O)N1C(=O)[C@@]2(c3cc(C#CCCO)ccc31)[C@H](C(=O)N1CCCCCCC1)[C@H]1C(=O)O[C@H](c3ccccc3)[C@H](c3ccccc3)N1[C@@H]2c1ccccc1OCCO`, for which the composite z-score in experiment [1] was determined as 1.54; in experiment [5], 4; in experiment [7] it was 1.47; in experiment [8], 1.76; in experiment [9], 1.07; in [10], 0.89. The z-score in experiment [2] was 0.658 (inactive); in experiment [3], -2.09 (inactive); in [4], 1.93 (inactive); in experiment [6], -0.452 (inactive).
Turning to `O=C1[C@@H]2[C@@H](CC(COc3ccccc3)=C3[C@@H](CCc4ccccc4)OB(O)C[C@@H]32)C(=O)N1Cc1ccccc1`, the composite z-score in experiment [1] was -0.0537; in experiment [5], 0.828; in experiment [7], -0.274; in experiment [8], 0.204; in [9], 0.359; in experiment [10], -0.116. The z-score was -0.402 (inactive) in experiment [2], -1.04 (inactive) in experiment [3], 0.297 (inactive) in experiment [4] and -0.874 (inactive) in experiment [6].
`O=C(CS)NCCCCCNC(=O)[C@@H]1C[C@@H]2C(=O)N[C@@H](Cc3ccccc3)C(=O)N2[C@@H]1c1cccc(OCCO)c1`: the composite z-score was 1.56 in experiment [1]; 3.04 in experiment [5]; -0.515 in experiment [7]; 0.203 in experiment [8]; 0.823 in [9]; -0.0271 in experiment [10]. For the same molecule, the z-score in experiment [2] was 0.368 (inactive); in [3] it was -0.653 (inactive); in experiment [4], 0.658 (inactive); in experiment [6] it was 0.142 (inactive).
On to `CCCCC(=C=CC[C@H](O)c1ccc(OCCO)cc1)C[C@H](O)COCc1ccccc1`, for which the composite z-score in experiment [1] is 0.857; in experiment [5], 1.36; in [7], -0.116; in experiment [8], 0.395; in [9], -0.36; in experiment [10], 0.0028. Also, the z-score is 0.85 (inactive) in [2], -1.43 (inactive) in experiment [3], -0.374 (inactive) in experiment [4] and 0.125 (inactive) in [6].
With `COCCOC(=O)N1C(=O)[C@@]2(c3cc(C#CCC(C(=O)OC)C(=O)OC)ccc31)[C@H](C(=O)NC[C@H](O)c1ccccc1)[C@H]1C(=O)O[C@H](c3ccccc3)[C@H](c3ccccc3)N1[C@@H]2c1ccc(O)cc1`, the composite z-score was 1.36 in experiment [1]; 2.78 in [5]; -0.0845 in [7]; -1.08 in experiment [8]; 0.687 in [9]; -0.0828 in experiment [10]. For the same molecule, the z-score in experiment [2] was 1.05 (inactive); in experiment [3], 1.37 (inactive); in experiment [4] it was 0.174 (inactive); in experiment [6] it was -0.377 (inactive).
For `CCCCC(=O)N(CCN1CCOCC1)[C@@H]1CC(C(=O)NCCO)=C[C@H](Oc2c(I)cc(CO)cc2OC)[C@H]1O`, the composite z-score in [1] is 0.729; in experiment [5], 0.322; in experiment [7], -0.301; in experiment [8], 0.26; in experiment [9], 0.232; in experiment [10], -0.152. The z-score in experiment [2] is 0.0164 (inactive); in [3] it was -0.393 (inactive); in experiment [4] it was 0.0883 (inactive); in experiment [6], 1.3 (inactive).
Consider `CCOC(=O)C1=C[C@@H](C(C)(C)C)N(S(=O)(=O)c2ccc(C)cc2)[C@H]1c1ccccc1`, for which the composite z-score in experiment [1] was 1.22; in experiment [5], 0.928; in experiment [7], 0.0194; in experiment [8], 0.576; in experiment [9] it was 1.07; in [10] it was 0.124. In addition, the z-score in experiment [2] was 0.826 (inactive); in [3] it was 1.27 (inactive); in experiment [4], 1.41 (inactive); in experiment [6], -0.0247 (inactive).
With `COCC1=C2[C@@H](CCc3ccccc3)OB(O)C[C@@H]2[C@@H]2C(=O)N(C)C(=O)[C@@H]2C1`, the composite z-score in experiment [1] is -0.0522; in experiment [5], 0.332; in experiment [7], -0.0141; in [8] it was 0.0638; in [9], 0.183; in experiment [10], -0.131. In addition, the z-score in [2] is -0.31 (inactive); in experiment [3] it was -1.56 (inactive); in [4] it was -0.53 (inactive); in experiment [6], -0.817 (inactive).
`COC(=O)[C@@]1(Cc2ccccc2)[C@H]2c3cc(C(=O)N(C)C)n(CCn4cc([N+](=O)[O-])nc4C)c3C[C@H]2CN1C(=O)c1ccccc1`: the composite z-score in [1] is 1.13; in experiment [5], 3.63; in experiment [7] it was 0.16; in [8], 0.0356; in [9] it was 1.03; in experiment [10], -0.0088. Also, the z-score in experiment [2] is -1.54 (inactive); in experiment [3], 0.69 (inactive); in experiment [4] it was 0.253 (inactive); in [6] it was -0.592 (inactive).
On to `C=CCC(OC(C)=O)[C@@H]1[C@@H](N(Cc2cccc3ccccc23)C(=O)Cc2ccc(F)cc2)c2cc(OCCCO)ccc2N1C(=O)c1ccc(-c2ccccc2)cc1` (stereo not given in full), for which the composite z-score is -0.325 in experiment [1]; 0.451 in experiment [5]; 0.125 in experiment [7]; -0.556 in experiment [8]; -1.37 in experiment [9]; 0.0457 in [10]. Also, the z-score is -0.256 (inactive) in [2], -0.277 (inactive) in experiment [3], 0.18 (inactive) in experiment [4] and 0.125 (inactive) in experiment [6].
On to `O=C1c2ccccc2[C@](Cc2ccccc2I)(C(=O)NC2CC2)[C@H](c2ccc(CO)cc2)N1Cc1ccccc1C(F)(F)F`, for which the composite z-score in experiment [1] was 1.55; in experiment [5], 2.76; in experiment [7], -0.0817; in experiment [8], 0.894; in [9], 1.06; in experiment [10] it was -0.139. Besides, the z-score in experiment [2] is -0.124 (inactive); in [3], -0.684 (inactive); in experiment [4], 0.341 (inactive); in [6], -1.8 (inactive).
In the case of `CCCNC(=O)[C@@]1(C)c2ccccc2C(=O)N(Cc2ccccc2)[C@H]1c1ccc(CO)cc1`, the composite z-score in experiment [1] was 1.54; in experiment [5], 2.76; in [7], 0.0844; in experiment [8] it was -1.1; in experiment [9], -0.127; in experiment [10], -0.094. Moreover, the z-score was -0.864 (inactive) in experiment [2], -1.08 (inactive) in [3], -0.871 (inactive) in experiment [4] and 1.32 (inactive) in experiment [6].
With `COCCOC(=O)N1C(=O)[C@@]2(c3ccccc31)[C@H](c1ccc(OCCO)cc1)N1[C@H](c3ccccc3)[C@H](c3ccccc3)OC(=O)[C@H]1[C@@H]2C(=O)N1CCCCCCC1`, the composite z-score in [1] came to 1.54; in experiment [5] it was 5.18; in [7], 1.83; in experiment [8], 2.45; in experiment [9], 1; in [10] it was 1.43. The z-score in experiment [2] is 0.178 (inactive); in [3] it was 0.182 (inactive); in [4] it was 2.92 (inactive); in experiment [6], -0.504 (inactive).
